The sample as a whole holds a higher share of hits than the screen did.
CapD inh: inhibitors of Bacillus anthracis CapD enzyme | 140,000 compounds, 0.23% hits | z-score (concentration not given with the values) | AID 492967 | purified CapD enzyme, fluorescence intensity read-out; active compounds read low; in the data active = z-score mostly below about -2.9, no sharp cut-off; inactive = mostly above about -1.9
An asterisk follows results filed as active.

SMILES | CapD inh
O=C(O)c1cc(=O)c2cc(Br)ccc2o1 | 0.56
N=C1/C(=C\c2ccc(-c3cccc(C(=O)O)c3)o2)C(=O)N=C2SC(N3CCCCC3)=NN12 | -3.8*
O=C(O)c1c(F)cccc1I | -2.9*
C=CCN1C(=O)/C(=C\c2ccccc2)C(C(=O)OC)=C1C | -1.3
Cc1ccc(Sc2ccc(C(=O)O)cc2NC=O)cc1 | 0.1
Cc1ccc(C)n1-c1ccc(SCC(=O)O)cc1 | -3.4
COc1ccccc1/C=C1/SC(=S)NC1=O | -0.59
COc1cc(/C=C2\SC(=S)N(NC(=O)c3ccc(Br)cc3)C2=O)cc(OC)c1OC | 0.76
CCc1ccc(S(=O)(=O)Nc2cc3c4c(oc3c3ccccc23)CCCC4=O)cc1 | -0.44
O=C(O)CCC(C(=O)O)N1C(=O)c2ccccc2C1=O (stereo unspecified) | 1.8
O=C1S/C(=C/c2ccccc2Cl)C(=O)N1c1ccccc1 | -0.54
CNC(=O)CN(c1cccc(F)c1)S(C)(=O)=O | -0.1
O=c1[nH]c(=S)[nH]c(O)c1N=Nc1ccc(O)cc1 | -3.9*
CCC(CO)NCC(O)Cn1c2ccc(Cl)cc2c2cc(Cl)ccc21 (stereo unspecified) | 0.67
COc1ccc(S(=O)(=O)/N=C2/NC(=O)/C(=C\c3cccnc3)S2)cc1 | -0.56
CC1(C)CC(=O)C2=C(C1)Nc1ccc3ccccc3c1C2c1ccco1 (stereo unspecified) | 80
CCSc1nnc(NC(=O)CSc2nc3c(c(=O)n2-c2ccc(Br)cc2)SCC3)s1 | -0.54
O=C(c1c(F)cccc1F)N1CCN(C(=O)c2c(F)cccc2F)CC1 | -0.43
O=C1CCCC2=C1C(c1ccco1)c1c([nH]n(-c3ccccc3)c1=O)N2 (stereo unspecified) | -2.6
COc1ccccc1C1=NOC(C(=O)N2CCCC2)C1 (stereo unspecified) | 1.5
O=C1CN(c2cc(Cl)cc(Cl)c2)C(=O)CN1/N=C/c1cccnc1 | -0.81
O=C(O)c1ccc(-c2nc3ccccc3s2)cc1 | 14
O=C(Nc1ccc(N2CCOCC2)cc1)Nc1ccc2nc(-c3ccco3)c(-c3ccco3)nc2c1 | -3.7
O=C(c1ccc(Cl)cc1)N1CCCc2ccccc21 | -0.33
CC(=O)c1cnc2cc(C)nn2c1C | 0.06
SMILES | CapD inh
CC1(C)Cc2c(c(=S)nc(-c3ccccc3)n2CCO)CO1 | -5.1*
CSc1ncc(C(=O)O)c(C(F)(F)F)n1 | -0.37
CCC(C(=O)O)N1C(=O)/C(=C/c2ccccc2)SC1=S (stereo unspecified) | -2.1
Cc1ccc(NNC(=O)C(O)(c2ccc(Cl)cc2)c2ccc(Cl)cc2)c(Br)c1 | -0.09
Cc1cccc(C2(c3cccc(C)c3)CC2C(=O)Nc2ccccc2F)c1 (stereo unspecified) | -0.23
CCc1ccc(/C=C2\C(=N)N3N=C(N4CCCC4)SC3=NC2=O)cc1 | 0.55
Cc1ccc2nc(N3CCc4ccccc43)c3nncn3c2c1 | -1.7
CC(C)(C)OC(=O)N1CCN(c2nc(-c3ccccc3)c3cc([N+](=O)[O-])ccc3n2)CC1 | 0.66
c1ccc(-c2cc3ccccc3[nH]2)cc1 | 38
Cc1cc(C(=O)O)ccc1-c1ccc(/C=C2\SC(=S)NC2=O)o1 | -9.4*
COc1ccc(CN(Cc2ccc(OC)cc2)S(=O)(=O)c2c(C)noc2C)cc1 | 0.41
c1ccc(C2=Nc3ccccc3SC2c2nc3ccccc3[nH]2)cc1 (stereo unspecified) | -4.1*
COc1ccc(OC)c(C2NC(=S)NC(C)=C2C(=O)Nc2cccc(Cl)c2C)c1 (stereo unspecified) | 0.26
O=C(c1cccs1)N1CCSC1=S | -4.8*
O=C1CSC(=S)N1/N=C/c1cccnc1 | -4*
CC(=O)N1c2nonc2N(C(C)=O)c2nonc21 | -11*
Cc1cc2c(n1-c1ccc(C(=O)N3CCN(c4ccccc4)CC3)cc1)CCCCC2 | -0.89
CCCCOC(=O)Oc1cc2oc(=O)sc2cc1Br | -0.21
CCO/C=C1\SC(=S)N(/N=C/c2cccc(Cl)c2)C1=O | -4.4*
COc1ccc(C2C3=C(CC(C)(C)CC3=O)Nc3ccccc3N2C(C)=O)cc1COc1ccc(F)cc1 (stereo unspecified) | 3.6
O=S(=O)(NCc1ccsc1)c1ccc(N2CCOCC2)nc1 | 2.4
CCN(CC)c1ncc2c(=S)[nH]c(=S)[nH]c2n1 | -1.5
O=C1/C(=C\O)CCc2occc21 | -8.1*
Cc1cc(C(=O)O)ccc1-c1ccc(/C=N/n2cnnc2)o1 | 3
CCO/C=C1/SC(=S)N(CCc2ccc(Cl)cc2)C1=O | -2.1
SMILES | CapD inh
Cn1cccc1/C=C1\CS/C(=C\c2cccn2C)C1=O | -0.27
Cn1c(=O)c2c(nc(NCCOCCO)n2Cc2ccc(Br)cc2)n(C)c1=O | -0.1
C=CCOC(=O)C1=C(N)OC(C)=C(C(=O)OCc2ccccc2)C12C(=O)Nc1ccccc12 (stereo unspecified) | -0.91
COC(=O)CCN1C(=O)/C(=C\c2ccc(O)c(OC)c2)SC1=S | -0.13
N/C(=N/S(=O)(=O)c1ccc(Cl)c(Cl)c1)c1cccnc1 | 0.71
COc1ccc(C(c2ccc3cccnc3c2O)N2CCCC2)cc1 (stereo unspecified) | 0.05
CCOC(=O)c1c(C)oc2ccc(OCC(=O)c3ccc(Br)cc3)cc12 | -0.13
COc1cc(NS(=O)(=O)c2ccc3c(c2)CCN3C(=O)CCC(=O)O)c(C(=O)O)cc1OC | -4.3*
